The values that follow come from publication PMC8384837, “Expanding the binding specificity for RNA recognition by a PUF domain”.

Common to all, as to test: yeast three-hybrid, YBZ-1, SC-Leu-His + 0.5 mM 3-AT, 4 days
What all share (conditions): tags: N-Gal4 AD-HA kept; label: inside an RPR1-promoter hybrid RNA with tandem MS2 sites; ssRNA

One assay has as its target PUM1 PUF domain R3-FRG (Homo sapiens, UniProt Q14671 828-1176, C935F;Q939G). The essentials:
(§1)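 Pumilio-1 PUF domain libraries, randomized (NNK) at the three base-contacting residues of each repeat, were co-expressed with matching RNA elements from a centromeric plasmid in strain YBZ-1 (LexA–MS2 coat fusion, HIS3 reporter). Transformants were plated on SC-Leu (input) and SC-Leu-His + 0.5 mM 3-AT (selection) for four days, and repeat regions were PCR-amplified and Illumina-sequenced. The interaction score is the log2 change in variant frequency from input to selection, with pseudocount 1 where absent.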

The target in another assay is PUM1 PUF domain R3-IRV (Homo sapiens, UniProt Q14671 828-1176, C935I;Q939V). The essentials:
as §1

The next assay concerns the target PUM1 PUF domain R4-SRV (Homo sapiens, UniProt Q14671 828-1176, N971S;H972R;Q975V). The essentials: as §1
Another assay deals with PUM1 PUF domain R4-FGA (Homo sapiens, UniProt Q14671 828-1176, N971F;H972G;Q975A). The essentials: as §1
In the next assay the target is PUM1 PUF domain R3-YWT (Homo sapiens, UniProt Q14671 828-1176, C935Y;R936W;Q939T). The essentials:
as §1

For the next assay, the target named is PUM1 PUF domain R1-RLE (Homo sapiens, UniProt Q14671 828-1176, S863R;R864L;Q867E). The essentials:
as §1

A further assay deals with PUM1 PUF domain R1-QRS (Homo sapiens, UniProt Q14671 828-1176, S863Q;Q867S). The essentials:
as §1

A further assay addresses PUM1 PUF domain R5-DRL (Homo sapiens, UniProt Q14671 828-1176, C1007D;Q1011L). The essentials:
as §1

A further assay addresses PUM1 PUF domain R5-SKQ (Homo sapiens, UniProt Q14671 828-1176, C1007S;R1008K). The essentials:
as §1

The target in the next assay is PUM1 PUF domain R5-ERG (Homo sapiens, UniProt Q14671 828-1176, C1007E;Q1011G). The essentials:
as §1

A further assay addresses PUM1 PUF domain R7-KPM (Homo sapiens, UniProt Q14671 828-1176, S1079K;N1080P;E1083M). The essentials: as §1
Another assay concerns the target PUM1 PUF domain R5-GPR (Homo sapiens, UniProt Q14671 828-1176, C1007G;R1008P;Q1011R). The essentials: as §1
The target in the next assay is PUM1 PUF domain R5-RGR (Homo sapiens, UniProt Q14671 828-1176, C1007R;R1008G;Q1011R). The essentials:
as §1

The target in another assay is PUM1 PUF domain R5-KYK (Homo sapiens, UniProt Q14671 828-1176, C1007K;R1008Y;Q1011K). The essentials:
as §1

A further assay concerns the target PUM1 PUF domain R8-HYC (Homo sapiens, UniProt Q14671 828-1176, N1122H;Q1126C). The essentials: as §1
A further assay has as its target PUM1 PUF domain R5-LHV (Homo sapiens, UniProt Q14671 828-1176, C1007L;R1008H;Q1011V). The essentials: as §1
For a further assay, the target named is PUM1 PUF domain R5-PRC (Homo sapiens, UniProt Q14671 828-1176, C1007P;Q1011C). The essentials: as §1
Another assay addresses T1, PUM1 PUF domain R6-AFQ (Homo sapiens, UniProt Q14671 828-1176, N1043A;Y1044F).
T1 sequence: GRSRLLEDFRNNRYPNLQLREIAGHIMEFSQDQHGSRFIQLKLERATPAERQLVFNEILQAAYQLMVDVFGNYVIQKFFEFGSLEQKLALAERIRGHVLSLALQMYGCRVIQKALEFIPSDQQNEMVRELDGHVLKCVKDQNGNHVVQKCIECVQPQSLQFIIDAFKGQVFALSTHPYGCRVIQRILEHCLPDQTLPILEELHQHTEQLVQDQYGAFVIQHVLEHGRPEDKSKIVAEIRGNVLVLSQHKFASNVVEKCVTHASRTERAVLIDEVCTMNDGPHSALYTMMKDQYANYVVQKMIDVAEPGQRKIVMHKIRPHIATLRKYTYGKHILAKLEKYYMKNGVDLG
The essentials: as §1

Another assay addresses PUM1 PUF domain R5-KSQ (Homo sapiens, UniProt Q14671 828-1176, C1007K;R1008S). The essentials:
as §1

Another assay concerns the target T2, PUM1 PUF domain R6-CFE (Homo sapiens, UniProt Q14671 828-1176, N1043C;Y1044F;Q1047E).
T2 sequence: T1 sequence with A216C, Q220E
The essentials:
as §1

Positions count from the first letter of the chain named.

Chain of PUM1 PUF domain R5-ERG (Q14671 828-1176 C1007E/Q1011G): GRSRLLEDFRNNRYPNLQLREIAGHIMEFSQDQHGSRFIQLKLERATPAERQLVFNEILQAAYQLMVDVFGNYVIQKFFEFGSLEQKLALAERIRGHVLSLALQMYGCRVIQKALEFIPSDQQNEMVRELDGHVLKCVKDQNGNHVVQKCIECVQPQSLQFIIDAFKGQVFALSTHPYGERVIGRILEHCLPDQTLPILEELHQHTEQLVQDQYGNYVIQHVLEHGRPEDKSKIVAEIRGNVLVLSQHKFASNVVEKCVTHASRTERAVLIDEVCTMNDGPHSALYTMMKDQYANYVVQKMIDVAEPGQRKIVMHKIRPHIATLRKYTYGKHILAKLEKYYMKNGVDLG
Chain of PUM1 PUF domain R5-GPR (Q14671 828-1176 C1007G/R1008P/Q1011R): as the sequence (Q14671 828-1176 C1007E/Q1011G) above, with E180G, R181P, G184R counted along it
Chain of PUM1 PUF domain R1-RLE (Q14671 828-1176 S863R/R864L/Q867E): as the sequence (Q14671 828-1176 C1007E/Q1011G) above, with S36R, R37L, Q40E, E180C, G184Q counted along it
Chain of PUM1 PUF domain R5-DRL (Q14671 828-1176 C1007D/Q1011L): as the sequence (Q14671 828-1176 C1007E/Q1011G) above, with E180D, G184L counted along it
Chain of PUM1 PUF domain R7-KPM (Q14671 828-1176 S1079K/N1080P/E1083M): as the sequence (Q14671 828-1176 C1007E/Q1011G) above, with E180C, G184Q, S252K, N253P, E256M counted along it
Chain of PUM1 PUF domain R5-KSQ (Q14671 828-1176 C1007K/R1008S): as the sequence (Q14671 828-1176 C1007E/Q1011G) above, with E180K, R181S, G184Q counted along it
Chain of PUM1 PUF domain R3-YWT (Q14671 828-1176 C935Y/R936W/Q939T): as the sequence (Q14671 828-1176 C1007E/Q1011G) above, with C108Y, R109W, Q112T, E180C, G184Q counted along it
Chain of PUM1 PUF domain R5-SKQ (Q14671 828-1176 C1007S/R1008K): as the sequence (Q14671 828-1176 C1007E/Q1011G) above, with E180S, R181K, G184Q counted along it
Chain of PUM1 PUF domain R8-HYC (Q14671 828-1176 N1122H/Q1126C): as the sequence (Q14671 828-1176 C1007E/Q1011G) above, with E180C, G184Q, N295H, Q299C counted along it
Chain of PUM1 PUF domain R5-KYK (Q14671 828-1176 C1007K/R1008Y/Q1011K): as the sequence (Q14671 828-1176 C1007E/Q1011G) above, with E180K, R181Y, G184K counted along it

On to “GGCUAGAACUAGUGGAUCCCCCGGCGCCCGGCGGCUCGAGCCCGGGUAAGUGUAAGUAGUCUGCAUGCCGCCGGGCGCCAUGCCUGCAGGUCGACUCUAGAAAACAUG”, for which the binding signal with PUM1 PUF domain R3-FRG is 5.59 log2 enrichment (interaction score); with PUM1 PUF domain R3-IRV, 1.69 log2 enrichment (interaction score).
On to “GGCUAGAACUAGUGGAUCCCCCGGCGCCCGGCGGCUCGAGCCCGGGUAAGUGUACAUAGUCUGCAUGCCGCCGGGCGCCAUGCCUGCAGGUCGACUCUAGAAAACAUG”, for which the binding signal with PUM1 PUF domain R4-SRV is 0.98 log2 enrichment (interaction score); in the assay with PUM1 PUF domain R4-FGA it was 3.23 log2 enrichment (interaction score).
For “GGCUAGAACUAGUGGAUCCCCCGGCGCCCGGCGGCUCGAGCCCGGGUAAGUGUAAUUAGUCUGCAUGCCGCCGGGCGCCAUGCCUGCAGGUCGACUCUAGAAAACAUG”, the binding signal with PUM1 PUF domain R3-YWT is 2.71 log2 enrichment (interaction score).
For the sequence “GGCUAGAACUAGUGGAUCCCCCGGCGCCCGGCGGCUCGAGCCCGGGUAAGUGUAAAUUGUCUGCAUGCCGCCGGGCGCCAUGCCUGCAGGUCGACUCUAGAAAACAUG”, the values for the binding signal with PUM1 PUF domain R1-RLE and in the assay with PUM1 PUF domain R1-QRS were 2.88 log2 enrichment (interaction score) and 2.7 log2 enrichment (interaction score), respectively.
Consider “GGCUAGAACUAGUGGAUCCCCCGGCGCCCGGCGGCUCGAGCCCGGGUAAGUGUGAAUAGUCUGCAUGCCGCCGGGCGCCAUGCCUGCAGGUCGACUCUAGAAAACAUG”, for which the binding signal with PUM1 PUF domain R5-DRL was 1.6 log2 enrichment (interaction score); with PUM1 PUF domain R5-SKQ, 2.39 log2 enrichment (interaction score); with PUM1 PUF domain R5-ERG, 1.54 log2 enrichment (interaction score).
Regarding “GGCUAGAACUAGUGGAUCCCCCGGCGCCCGGCGGCUCGAGCCCGGGUAAGUCUAAAUAGUCUGCAUGCCGCCGGGCGCCAUGCCUGCAGGUCGACUCUAGAAAACAUG”, in the assay with PUM1 PUF domain R7-KPM, the binding signal was 3.19 log2 enrichment (interaction score).
In the case of “GGCUAGAACUAGUGGAUCCCCCGGCGCCCGGCGGCUCGAGCCCGGGUAAGUGUUAAUAGUCUGCAUGCCGCCGGGCGCCAUGCCUGCAGGUCGACUCUAGAAAACAUG”, the binding signal is 2.39 log2 enrichment (interaction score) with PUM1 PUF domain R5-GPR and 3.07 log2 enrichment (interaction score) in the assay with PUM1 PUF domain R5-RGR.
As for “GGCUAGAACUAGUGGAUCCCCCGGCGCCCGGCGGCUCGAGCCCGGGUAAGUGUAAAUAGUCUGCAUGCCGCCGGGCGCCAUGCCUGCAGGUCGACUCUAGAAAACAUG”, the binding signal with PUM1 PUF domain R5-DRL was 2.34 log2 enrichment (interaction score); in the assay with PUM1 PUF domain R5-KYK, 2.74 log2 enrichment (interaction score); with PUM1 PUF domain R8-HYC, 3.69 log2 enrichment (interaction score); in the assay with PUM1 PUF domain R5-ERG, 3.47 log2 enrichment (interaction score); in the assay with PUM1 PUF domain R5-LHV, 3.57 log2 enrichment (interaction score); with PUM1 PUF domain R4-SRV, 3.51 log2 enrichment (interaction score). The binding signal in the assay with PUM1 PUF domain R5-PRC was 4.13 log2 enrichment (interaction score); with PUM1 PUF domain R3-IRV, 2.93 log2 enrichment (interaction score); with PUM1 PUF domain R6-AFQ, 3.75 log2 enrichment (interaction score); in the assay with PUM1 PUF domain R4-FGA, 1.37 log2 enrichment (interaction score).
As to “GGCUAGAACUAGUGGAUCCCCCGGCGCCCGGCGGCUCGAGCCCGGGUAAGUGUCAAUAGUCUGCAUGCCGCCGGGCGCCAUGCCUGCAGGUCGACUCUAGAAAACAUG”, the binding signal in the assay with PUM1 PUF domain R5-GPR was 4.4 log2 enrichment (interaction score); with PUM1 PUF domain R5-ERG, 2.14 log2 enrichment (interaction score); in the assay with PUM1 PUF domain R5-KSQ, 5.03 log2 enrichment (interaction score); in the assay with PUM1 PUF domain R5-LHV, 1.43 log2 enrichment (interaction score); in the assay with PUM1 PUF domain R5-RGR, 3.52 log2 enrichment (interaction score).
Regarding “GGCUAGAACUAGUGGAUCCCCCGGCGCCCGGCGGCUCGAGCCCGGGUAAGUGAAAAUAGUCUGCAUGCCGCCGGGCGCCAUGCCUGCAGGUCGACUCUAGAAAACAUG”, the binding signal with PUM1 PUF domain R6-CFE is 6.12 log2 enrichment (interaction score).
As for “GGCUAGAACUAGUGGAUCCCCCGGCGCCCGGCGGCUCGAGCCCGGGUAAGUGUAAAUCGUCUGCAUGCCGCCGGGCGCCAUGCCUGCAGGUCGACUCUAGAAAACAUG”, the binding signal with PUM1 PUF domain R1-RLE is 2.67 log2 enrichment (interaction score).
For “GGCUAGAACUAGUGGAUCCCCCGGCGCCCGGCGGCUCGAGCCCGGGUAAGUGGAAAUAGUCUGCAUGCCGCCGGGCGCCAUGCCUGCAGGUCGACUCUAGAAAACAUG”, the binding signal in the assay with PUM1 PUF domain R6-CFE was 2.88 log2 enrichment (interaction score).
“GGCUAGAACUAGUGGAUCCCCCGGCGCCCGGCGGCUCGAGCCCGGGUAAGUGUAUAUAGUCUGCAUGCCGCCGGGCGCCAUGCCUGCAGGUCGACUCUAGAAAACAUG”: the binding signal is 1.19 log2 enrichment (interaction score) with PUM1 PUF domain R4-SRV and 2.95 log2 enrichment (interaction score) with PUM1 PUF domain R4-FGA.
